Compound activity as filed in PubChem BioAssay.
PHOSPHO1 inh = PubChem AID 1565; Phosphoethanolamine/phosphocholine phosphatase (Homo sapiens), Q8TCT1; recombinant PHOSPHO1, absorbance phosphatase assay; inhibition, % at 13.3 µM; hit rate 1.1% among 290,000; in the data active = inhibition above about 60%
A3A deaminase = APOBEC3A ssDNA deaminase inhibitors, primary screen, selectivity assay for APOBEC3G inhibitor project, biochemical, FAM/TAMRA oligo cleavage fluorescence. recombinant A3A, FAM/TAMRA ssDNA deamination fluorescence. hit rate 0.41% among 330,000. inhibition, % at 20 µM. DNA dC->dU-editing enzyme APOBEC-3A (Homo sapiens), P31941;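 active = at least 40% inhibition at 20 µM here, with at most 30% in a related deaminase screen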
MITF act = activators of MITF-driven TRPM1 promoter reporter, primary screen, cell-based, SK-MEL-5, luciferase, single point; SK-MEL-5 TRPM1-promoter luciferase, 24 h; % of positive control, neutral wells = 0; activation, % at 12.5 µM; hit rate 0.75% among 300,000;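 active = mean activation of at least 80% with every replicate also reaching 80%; inconclusive = mean reaches 80% but some replicate falls short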
esBAF inh = Bmi1 luciferase reporter increase in mESCs, primary screen, esBAF inhibitor project, mouse ES cells, Bmi1 luciferase knock-in, single point | 24 h; 100% = twice the neutral-well signal | reporter increase, % at 12.5 µM | hit rate 2% among 350,000 | AID 602393, 2012; in the data active = activation above about 40%; inconclusive = no clear call, values can overlap the other calls;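 note: a rise in the Bmi1 reporter signal indicates esBAF inhibition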
Wnt act = Wnt/beta-catenin pathway activators, primary screen, cell-based, plate reader, single point. Wnt/beta-catenin reporter cell assay, activator. activation, % at 9.35 µM. hit rate 1.2% among 300,000; in the data active = activation above about 30%, passing the limit was not always enough; inconclusive = no clear call, values can overlap the other calls
APOBEC3G inh = APOBEC3G DNA deaminase inhibitors, primary screen, biochemical, fluorescence, single-stranded DNA substrate, uHTS; DNA dC->dU-editing enzyme APOBEC-3G (Homo sapiens), Q9HC16; recombinant A3G, ssDNA deamination FAM/TAMRA fluorescence; inhibition, % at 20 µM; hit rate 0.28% among 330,000;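 active = inhibition of at least 40% at 20 µM, with no more than 30% in the related APOBEC3A deaminase screen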
Target sequence (Q9HC16 whole entry, looked up): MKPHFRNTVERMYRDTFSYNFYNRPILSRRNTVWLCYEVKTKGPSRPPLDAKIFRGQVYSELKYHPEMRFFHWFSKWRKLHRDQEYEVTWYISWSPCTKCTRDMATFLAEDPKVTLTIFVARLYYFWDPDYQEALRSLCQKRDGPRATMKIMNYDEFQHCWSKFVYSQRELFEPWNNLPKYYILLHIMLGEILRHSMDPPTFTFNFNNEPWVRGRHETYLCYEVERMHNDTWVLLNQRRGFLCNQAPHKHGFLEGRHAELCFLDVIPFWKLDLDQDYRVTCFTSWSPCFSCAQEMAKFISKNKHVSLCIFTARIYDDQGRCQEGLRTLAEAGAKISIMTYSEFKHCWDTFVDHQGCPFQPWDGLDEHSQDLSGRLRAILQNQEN
APOBEC3G confirm = APOBEC3G deaminase inhibitor retest, confirmation, biochemical, fluorescence, single-stranded DNA substrate, single concentration; recombinant A3G ssDNA deaminase, UDG/FAM-TAMRA fluorescence; hit rate 72% among 890; shares compounds with APOBEC3G inh; AID 493152, 2011; inhibition, % at 20 µM;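 active = inhibition reaching a set limit in any replicate at 20 µM, the limit being 80% of the first screen's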
UDG A3G counter = E. coli UDG inhibitors, confirmation, counter-screen for APOBEC3G inhibitor project, biochemical, single concentration, fluorescence, FAM/TAMRA oligo; shares compounds with APOBEC3G inh; UDG counterscreen; inhibition, % at 20 µM; 710 tested, under 10 active; AID 504715, 2011;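 active = compounds giving 40% or more inhibition at 20 µM in any one of the three replicates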;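 note: inhibitors lower the FAM signal released by uracil excision and alkaline cleavage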
Target sequence (P12295 whole entry, looked up): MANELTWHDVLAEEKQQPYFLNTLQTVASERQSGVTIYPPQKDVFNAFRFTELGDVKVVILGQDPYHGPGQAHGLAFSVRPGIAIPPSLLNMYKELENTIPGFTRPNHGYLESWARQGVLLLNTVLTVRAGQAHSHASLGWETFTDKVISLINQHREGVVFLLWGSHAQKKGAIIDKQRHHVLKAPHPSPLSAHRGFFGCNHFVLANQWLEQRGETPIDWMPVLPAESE
Hits are given with their value; n = inactive; u = inconclusive; x = no result shown; + = active, no number. Most compounds without a hit are left out; they make up all but 3.6% or so of the library.

SMILES	PHOSPHO1 inh	A3A deaminase	MITF act	esBAF inh	Wnt act	APOBEC3G inh	APOBEC3G confirm	UDG A3G counter
CN(C)c1ccc(/C=N/Nc2cccc(C(=O)O)c2)cc1	n	n	n	n	n	47	n	x
CNC[C@H]1Oc2ccc(NC(=O)Nc3cccc4ccccc34)cc2CC(=O)N([C@@H](C)CO)C[C@H]1C	x	x	x	n	x	x	x	x
Cc1cccc2cc(COC(=O)c3ccccn3)c(=O)[nH]c12	n	n	n	n	n	40	n	n
S=c1[nH]nc(-c2cc(-c3ccccc3)n[nH]2)n1/N=C/c1c(Cl)cccc1Cl	n	n	x	x	n	n	x	x
COc1ccc(NC(=O)Nc2ccc3c(c2)C(=O)N([C@@H](C)CO)C[C@H](C)[C@H](CN(C)S(=O)(=O)c2ccc(C)cc2)OCCCC[C@@H](C)O3)cc1	x	x	x	n	x	x	x	x
CN(C)c1ccc(NC(=O)c2sc(SCC(=O)Nc3ccc(Br)cc3)nc2N)cc1	n	n	n	x	x	n	x	x
CCCc1cn(CC[C@@H]2CC[C@H](NC(=O)C3CC3)[C@@H](CO)O2)nn1	x	x	x	n	x	x	x	x
Cc1cc(C)c(C#N)c(=N)o1	n	n	n	x	x	57.7	90.2	n
COC(=O)[C@H](CCSC)NC(=O)c1cc2c(cn1)[nH]c1ccccc12	n	n	n	n	n	57	56	n
Cc1c(Cl)c(C(=O)NNC(=S)Nc2ccc(F)cc2)nn1C	n	n	n	n	n	n	x	x
O=C(CN1CCN(c2ccc(O)cc2)CC1)Nc1ccc2c(c1)OCCO2	n	n	n	n	n	62	n	x
Cc1noc(C)c1NC(=O)Nc1cccc2c1O[C@H](CN(C)Cc1ccc(C(=O)O)cc1)[C@@H](C)CN([C@@H](C)CO)C2=O	x	x	x	n	x	x	x	x
CC(=O)N/C(N)=N/c1nc2cc([N+](=O)[O-])ccc2o1	n	n	x	x	n	n	x	x
COC1CCN(C(=O)c2ccc3oc(C(C)C)nc3c2)CC1	n	n	n	n	n	n	x	x
O=C(NCc1ccco1)c1ccc(C(F)(F)F)cc1	n	n	n	x	x	n	x	x
COCCN(C(=O)COC(=O)Cc1ccc(Cl)cc1Cl)c1c(N)n(Cc2ccccc2)c(=O)[nH]c1=O	x	n	n	n	n	43.2	n	x
O=C(CSc1nnnn1-c1cccc2ccccc12)Nc1ccc(N2CCOCC2)c(Cl)c1	n	n	n	n	x	n	x	x
Cc1ccc(C(c2nnnn2CS(=O)(=O)c2ccc(C)cc2)N2CCN(c3ncccn3)CC2)cc1 (stereo not drawn)	n	n	n	n	x	71	n	x
Cc1n[nH]c(=S)n1/N=C/c1ccc(-c2ccccc2[N+](=O)[O-])o1	n	n	x	n	n	45	68	n
C[C@H]1CN([C@@H](C)CO)C(=O)c2cccc(NS(=O)(=O)c3cn(C)cn3)c2O[C@H]1CN(C)Cc1ccc2c(c1)OCO2	x	x	x	n	x	x	x	x
CCC1CCc2c(sc(NC(=O)c3cnccn3)c2C(N)=O)C1 (stereo not drawn)	n	n	x	n	n	57.9	n	n
Nc1scc2c(C(=O)N/N=C/c3ccc(Cl)cc3)nn(-c3ccccc3)c(=O)c12	101	n	x	n	x	51	+	n
O=C(Nc1ccc2c(c1)[C@H]1C[C@@H](CC(=O)N3CCc4ccccc4C3)O[C@@H](CO)[C@H]1O2)c1cccnc1	x	x	x	n	x	x	x	x
O=C1CSc2ccc(C(=O)Nc3cccc(S(=O)(=O)Nc4ccc(Br)cc4)c3)cc2N1	n	n	n	n	n	48.8	n	n
COCCNC(=O)C[C@H]1C[C@H]2c3cc(NS(=O)(=O)c4ccccc4)ccc3O[C@H]2[C@H](CO)O1	x	x	x	n	x	x	x	x
SMILES	PHOSPHO1 inh	A3A deaminase	MITF act	esBAF inh	Wnt act	APOBEC3G inh	APOBEC3G confirm	UDG A3G counter
C[C@@H]1CN([C@@H](C)CO)C(=O)Cc2cc(NC(=O)C3CC3)ccc2O[C@H]1CN(C)Cc1ccc(C(=O)Nc2ccccc2N)cc1	x	x	x	n	x	x	x	x
CCc1ccc(NC(=O)CSc2nc(=O)n(CCCN(C)C)c3c2CCC3)cc1	x	n	n	n	n	65	n	n
S=c1[nH]nc(C2CCCCC2)n1/N=C/c1ccccn1	n	n	n	x	x	51	79	n
c1ccc2c(c1)OCC(c1nnc3sc(-c4ccc5c(c4)OCO5)nn13)O2 (stereo not drawn)	84	n	n	n	x	57	48	n
O=C(O)C[C@@H]1CC[C@H](NC(=O)Nc2cc(F)ccc2F)[C@H](CO)O1	x	x	x	n	x	x	x	x
O=C(NCC[C@H]1CC[C@@H](NC(=O)c2cccnc2)[C@@H](CO)O1)Nc1ccc(Cl)cc1	x	x	x	n	x	x	x	x
CCCN(C(=O)c1ccco1)c1nnc(-c2cccc(C)c2)s1	n	n	n	u	x	64.8	n	x
COc1ccc(NC(=O)CN(C)C(=O)c2cccc(S(=O)(=O)Nc3ccc(OC)cc3)c2)cc1	x	n	n	x	n	49.2	n	n
C[C@H]1CN([C@@H](C)CO)C(=O)c2cc(-c3cccnc3)cnc2O[C@@H]1CN(C)C(=O)c1ccccc1F	x	x	x	n	x	x	x	x
Cc1n[nH]c(=S)n1/N=C/c1c(O)ccc2ccccc12	n	n	x	n	n	46	85	n
Cc1cc(Nc2ccc(F)c(F)c2)nc(-c2ccccc2O)n1	n	n	n	n	n	n	x	x
CO[C@@H]1CN(C)C(=O)c2ccc(NS(C)(=O)=O)cc2OC[C@H](C)NC[C@@H]1C	x	x	x	n	x	x	x	x
CC[n+]1c(C)sc2sc3ccccc3c21	n	n	x	x	x	55	67	x
O=c1c2c3c(sc2n2c(=S)[nH]nc2n1-c1ccccc1)CCC3	n	n	x	n	n	53	84	n
COc1cc(C(=S)N2CCN(C(c3ccccc3)c3ccccc3)CC2)cc(OC)c1O	x	n	n	n	n	42.5	n	n
O=C(C[C@@H]1CC[C@@H](NC(=O)CCN2CCCCC2)[C@@H](CO)O1)Nc1nccs1	x	x	x	n	x	x	x	x
Brc1ccccc1OCCOc1cccc2cccnc12	n	n	n	x	n	n	x	x
COc1ccc(CCNC(=O)CCSCc2ccccc2F)cc1OC	n	n	n	n	n	n	x	x
CC1=NN(c2ccc(Cl)c(C(=O)O)c2)C(=O)C1	n	n	n	x	n	n	x	x
